From PubChem BioAssay (Tox21)
Inconclusive results are not listed. Active and inactive are the calls of the source. Unless noted, calls follow the shape of the dose curve; as a rule, active = well fitted curve in the direction sought with a large enough effect in the repeat runs; inconclusive = weak or mixed curves; inactive = no such curve, though single readings can be large; an effect the other way counts as inactive or inconclusive.

Tests used:
[1] = qHTS assay for small molecule agonists of the p53 signaling pathway (AID 651631; calls by dose curve; also: nearly all actives have a fitted effect of over 15% in size)
Outline: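 HCT-116 cells carrying a stable p53 response element–beta-lactamase reporter were plated, rested 5 h at 37 °C, then exposed to compound in DMSO for 16 h at 37 °C; reporter activity was read as FRET substrate fluorescence after 2 h at room temperature.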

[2] = qHTS assay for small molecules that induce genotoxicity in human embryonic kidney cells expressing luciferase-tagged ATAD5 (AID 651632); also: nearly all actives have a fitted effect of over 15% in size
Outline: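 Luminescence read-out: after 16 hr compound exposure at 37C, ATAD5-luciferase HEK293T cells received Amplite, 30 min RT, then CCD imaging. A rise in signal marks genotoxic stress.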

[3] = qHTS assay for small molecule agonists of the p53 signaling pathway - cell viability (AID 651633; calls by dose curve; also: series mostly up to about 83 µM; nearly all actives have a fitted effect of over 30% in size)
Outline: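 p53RE-bla cells were treated with compound for 16 hours at 37 C. Cytotoxicity was then measured as CellTiter-Glo luminescence after 30 min at room temperature.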

[4] = qHTS assay for small molecules that induce genotoxicity in human embryonic kidney cells expressing luciferase-tagged ATAD5 - cell viability (AID 651634; calls by dose curve; also: nearly all actives have a fitted effect of over 25% in size)
Outline: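 HEK293T ATAD5-luc cells, 2,000/well; compound 15.5 hr, 37C/5% CO2; CellTiter-Fluor 30 min, 37C; fluorescence read.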

[5] = qHTS assay for small molecule disruptors of the mitochondrial membrane potential - cell viability (AID 720634; calls by dose curve;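 also: human HepG2 liver cancer cells; series mostly up to about 83 µM; nearly all actives have a fitted effect of over 20% in size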)
Outline: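 Luminescence from CellTiter-Glo (ATP content) gave viability in HepG2 cells, read in the same wells as the MMP dye assay after 1 hr compound exposure at 37 C.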

[6] = qHTS assay to test for compound auto fluorescence at 590 nm (red) in HepG2 cells (AID 720674)
Outline: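 Fluorescence at 590 nm emission following 540 nm excitation was recorded from HepG2 wells one hour after compound transfer, with DMSO-only wells as vehicle and Rose Bengal sodium equivalency as the scale.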

[7] = qHTS assay to test for compound auto fluorescence at 535 nm (green) in HepG2 cells (AID 720675)
[8] = qHTS assay to test for compound auto fluorescence at 460 nm (blue) in HEK293 cells (AID 720678)
Outline: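 Blue read-out at excitation 405 nm and emission 460 nm follows overnight compound exposure of HEK293 cells at 37C in 5% CO2. Activity is given as auto fluorescence equivalency to triamterene.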

[9] = qHTS assay to test for compound auto fluorescence at 590 nm (red) in HEK293 cells (AID 720679)
Outline: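 Red channel, Ex/Em 540/590nm; signal expressed as equivalency to Rose Bengal sodium. HEK293, 2,000 cells/well, 10% dialyzed FBS; 23 nL compound pinned after 4-5 hr attachment; overnight 37C/5% CO2 before reading.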

[10] = qHTS assay to test for compound auto fluorescence at 535 nm (green) in HEK293 cells (AID 720680)
[11] = qHTS assay to test for compound auto fluorescence at 460 nm (blue) in HEK293 cell free culture (AID 720681)
Outline: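 Compounds were added to cell-free DMEM with 10% FBS and fluorescence read directly. The blue channel used 405 nm excitation and 460 nm emission, with triamterene as the reference fluorophore.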

[12] = qHTS assay to test for compound auto fluorescence at 535 nm (green) in HEK293 cell free culture (AID 720682)
Outline: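 Read-out: 485/535 nm fluorescence intensity, calibrated against fluorescein. Medium only (DMEM + 10% FBS, no cells); test compound or DMSO vehicle added by pintool before plate reading.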

[13] = qHTS assay to test for compound auto fluorescence at 590 nm (red) in HEK293 cell free culture (AID 720683)
Outline: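 Cell-free wells of DMEM with 10% FBS received compound, and intrinsic fluorescence was read at excitation/emission 540/590 nm. Values expressed as equivalence to Rose Bengal sodium.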

[14] = qHTS assay to test for compound auto fluorescence at 590 nm (red) in HepG2 cell free culture (AID 720684)
Outline: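 Auto fluorescence equivalency versus Rose Bengal sodium, red channel Ex/Em 540/590 nm; compounds in cell-free MEM/10% FBS; DMSO vehicle control.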

[15] = qHTS assay to test for compound auto fluorescence at 460 nm (blue) in HepG2 cell free culture (AID 720685)
Outline: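 Cell-free plates of MEM plus 10% FBS received 23 nL compound or DMSO vehicle; blue-channel (405/460 nm) intensity scored against triamterene as reference fluorophore.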

[16] = qHTS assay to test for compound auto fluorescence at 535 nm (green) in HepG2 cell free culture (AID 720686)
[17] = qHTS assay to test for compound auto fluorescence at 460 nm (blue) in HepG2 cells (AID 720687)
Outline: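 HepG2 cells in MEM with 10% FBS, attached overnight at 37 C, were exposed to compound or DMSO for 1 hr at 37 C, 5% CO2. Blue fluorescence was read at 405/460 nm, with triamterene as reference fluorophore.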

[18] = biological target: Glucocorticoid receptor (Homo sapiens) (UniProt P04150); assay: qHTS assay to identify small molecule agonists of the glucocorticoid receptor (GR) signaling pathway (AID 720691; active = well fitted activation curve with a large enough effect in the signal ratio in the repeat runs, not every such curve was filed as active; the % refers to the signal ratio)
Chain of Glucocorticoid receptor (Homo sapiens) (P04150 whole entry, looked up): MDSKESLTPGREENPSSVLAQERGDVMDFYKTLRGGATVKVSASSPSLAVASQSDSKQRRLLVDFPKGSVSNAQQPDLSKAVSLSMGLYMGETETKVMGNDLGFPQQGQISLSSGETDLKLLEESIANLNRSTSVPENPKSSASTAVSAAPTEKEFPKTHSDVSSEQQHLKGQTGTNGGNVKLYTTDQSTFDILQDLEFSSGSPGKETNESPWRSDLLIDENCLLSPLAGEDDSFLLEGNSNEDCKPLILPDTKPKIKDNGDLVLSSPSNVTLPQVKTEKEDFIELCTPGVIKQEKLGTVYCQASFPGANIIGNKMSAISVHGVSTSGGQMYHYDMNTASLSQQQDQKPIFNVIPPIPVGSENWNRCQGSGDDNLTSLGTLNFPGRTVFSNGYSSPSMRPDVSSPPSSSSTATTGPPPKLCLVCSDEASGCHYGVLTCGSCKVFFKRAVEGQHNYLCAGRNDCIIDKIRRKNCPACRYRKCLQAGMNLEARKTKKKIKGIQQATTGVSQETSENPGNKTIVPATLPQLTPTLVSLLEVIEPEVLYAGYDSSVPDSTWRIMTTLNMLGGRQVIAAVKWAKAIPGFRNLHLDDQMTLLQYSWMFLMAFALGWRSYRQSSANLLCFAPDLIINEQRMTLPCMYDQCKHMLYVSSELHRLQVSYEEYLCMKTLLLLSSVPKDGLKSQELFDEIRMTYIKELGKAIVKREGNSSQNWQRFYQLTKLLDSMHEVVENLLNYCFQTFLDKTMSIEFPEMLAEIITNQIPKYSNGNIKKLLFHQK
Outline: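 HeLa GR-bla reporter line; cells pre-incubated 4 h, compound in DMSO 18 h at 37 C; LiveBLAzer B/G FRET substrate 2 h RT; fluorescence intensity read-out.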

[19] = biological target: Glucocorticoid receptor (Homo sapiens) (UniProt P04150); assay: qHTS assay to identify small molecule antagonists of the glucocorticoid receptor (GR) signaling pathway (AID 720692; active = well fitted inhibition curve with a large enough effect in the signal ratio in the repeat runs, not every such curve was filed as active; the % refers to the signal ratio)
Outline: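 Read-out: beta-lactamase FRET substrate fluorescence, 2 h at room temperature, in HeLa cells stably carrying a GRE-driven bla reporter. Compounds were co-incubated with 5 nM dexamethasone agonist (final) for 18 h at 37 C.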

[20] = qHTS assay for small molecule disruptors of the mitochondrial membrane potential (AID 720635)
Outline: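 HepG2 cells exposed to compound 1 hr at 37C, then Mito-MPS dye 30 min. Ratio read of aggregate (540/590 nm) versus monomer (490/535 nm) fluorescence.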

Measured: Potency

CCOP(=S)(S)OCC
not listed: [20]
inactive: all other assays above

CCCC[N+](CCCC)(CCCC)CCCC
not listed: [19] | [20]
inactive: all other assays above

CCC[N+](CCC)(CCC)CCC
not listed: [3] | [18] | [19]
inactive: all other assays above

CCCSP(=S)(OCC)Oc1ccc(SC)cc1 (stereo not drawn)
not listed: [5] | [18] | [19] | [20]
inactive: all other assays above

CCOC(=O)c1cn2nc(OP(=S)(OCC)OCC)cc2nc1C
not listed: [5] | [20]
inactive: all other assays above

O=C([O-])c1ccccn1.O=C([O-])c1ccccn1.O=C([O-])c1ccccn1.[Cr+3]
not listed: [3] | [19]
inactive: all other assays above

C[C@H](N)[C@H](O)c1ccc(O)c(O)c1
not listed: [18] | [19] | [20]
inactive: all other assays above

Clc1ccc2ccccc2c1
not listed: [3] | [8] | [11]
inactive: all other assays above

c1ccc2c(c1)sc1ccccc12
not listed: [20]
inactive: all other assays above

O=C1CC[C@@]2(O)[C@H]3Cc4ccc(O)c5c4[C@@]2(CCN3CC2CC2)[C@H]1O5
not listed: [20]
inactive: all other assays above

C=CC(=O)NC(C)(C)CC(C)=O
not listed: [11] | [19] | [20]
inactive: all other assays above

OCCSSCCO
not listed: [20]
inactive: all other assays above

CCCCCCCCCCCCCCCl
not listed: [3] | [11]
inactive: all other assays above

CCN(C(C)=O)c1cccc(-c2ccnc3c(C#N)cnn23)c1
not listed: [18] | [19] | [20]
inactive: all other assays above

O=C(O)C(F)(F)C(F)(F)C(F)(F)C(F)(F)C(F)(F)F
not listed: [20]
inactive: all other assays above
